HEK293 tox: cytotoxic compounds in HEK 293 cells | 6.6% of 94,000 active | AID 1345083 | HEK 293 viability, ATP luminescence (CellTiter-Glo), 48-72 h | Potency, µM (highest dose often 115 µM), actives largely listed as inhibitors; note: nearly all actives have a fitted effect of over 60% in size
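Read-out: CellTiter-Glo ATP luminescence. Cells: HEK 293, 250 cells/well. Exposure: 48 or 72 hr, 37 degree Celsius.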
NPR1 antag: blocks ANP-stimulated signaling of human Npr1 receptor; 1.6% of 76,000 active; Potency, µM (titrated, usually from 46.3 µM), usual class: inhibitors; HEK293 hNpr1 GloSensor cGMP, ANP-stimulated luminescence; P16066; calls by dose curve; note: nearly all actives have a fitted effect of over 60% in size
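Compound pre-incubated 30 min at room temperature on GloSensor-loaded HEK293 cells stably carrying hNpr1 and the pGS-40F cGMP biosensor. Stimulation uses hNppA at 0.1 nM final; luminescence is taken at baseline and 20 min post-agonist.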
FLuc inh: inhibitors of firefly (Photinus pyralis) luciferase. P08659. 2.5% of 76,000 active. purified P. pyralis luciferase, luminescence, biochemical. AID 1347043. Potency, µM (titrated, usually from 115 µM), most hits filed as inhibitors; note: nearly all actives have a fitted effect of over 65% in size
Target sequence (P08659 whole entry, looked up): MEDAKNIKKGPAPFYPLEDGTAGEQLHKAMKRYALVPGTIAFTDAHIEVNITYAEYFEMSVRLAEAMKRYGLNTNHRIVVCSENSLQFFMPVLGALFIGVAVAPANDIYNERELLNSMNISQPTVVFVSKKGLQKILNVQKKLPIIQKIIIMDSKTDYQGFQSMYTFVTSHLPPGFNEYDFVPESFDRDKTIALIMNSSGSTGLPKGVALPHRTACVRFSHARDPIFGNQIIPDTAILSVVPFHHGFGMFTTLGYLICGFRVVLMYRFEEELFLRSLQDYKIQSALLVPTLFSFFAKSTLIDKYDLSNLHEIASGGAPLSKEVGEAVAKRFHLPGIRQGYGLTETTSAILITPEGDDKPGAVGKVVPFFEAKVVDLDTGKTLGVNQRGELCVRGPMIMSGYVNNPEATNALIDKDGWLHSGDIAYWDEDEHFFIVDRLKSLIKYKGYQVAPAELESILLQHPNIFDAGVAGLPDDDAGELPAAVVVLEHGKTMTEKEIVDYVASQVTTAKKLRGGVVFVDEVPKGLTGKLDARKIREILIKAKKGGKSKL
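FLuc 10nM, D-luciferin 10uM, ATP 10uM, Mg acetate 10mM, Tris acetate pH 7.5, Tween/BSA; cpd qHTS; enzyme added last; CCD luminescence.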
3T3 cytotox: cytotoxic compounds in NIH 3T3 cells | NIH 3T3 viability, CellTiter-Glo ATP luminescence, 48-72 h | Potency, µM (highest dose often 96.7 µM), hits mostly inhibitors | 4.3% of 94,000 active; note: nearly all actives have a fitted effect of over 55% in size
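First NIH 3T3 cells are plated at 400 cells/well; next compound is pinned in; then plates incubate 48 or 72 hr at 37 °C; finally CellTiter-Glo is added and luminescence read after 10 min.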
Hits are given with their value; 0 = inactive; ? = inconclusive; - = no result given. Only some compounds are listed: those with a hit (about 11% of all), similar ones and a draw of the others. Unless noted, calls come from the whole dose curve; as a rule, active = well fitted curve in the direction sought with a large enough effect; inconclusive = small, poorly fitted or top-dose-only effect, or another doubt; inactive = no such curve, though single readings can be large; an effect the other way counts as inactive or inconclusive.

SMILES	HEK293 tox	NPR1 antag	FLuc inh	3T3 cytotox
CC1(c2ccccc2)N(Cc2ccc(O)cc2)C(=O)OC12CCN(Cc1c[nH]c3ccccc13)CC2 (configuration not stated)	?	?	0	10µM
CCc1ccccc1NC(=O)Nc1cccc(-c2ccc(N3CCOCC3)nn2)c1	?	0	1µM	?
O=C(NCc1cccc(Cl)c1)c1cn2cc(-c3ccc(C(F)(F)F)cc3)sc2n1	45µM	-	-	22µM
CC(=O)N[C@H]1C[C@@H](Cc2cc(CN(C)c3ccccc3)on2)C1(C)C	79.4µM	0	0	0
Cc1nc(CN2C[C@H](C(=O)NCCOc3ccccc3)C[C@@H]2c2ccc(F)cc2)cs1	89.1µM	0	0	56.2µM
CC(=O)NC1(C)CCN(Cc2cccc(-c3ccc4c(c3)OCCN4C)c2)C1 (configuration not stated)	?	?	22µM	89µM
Cc1ccc(-c2cn3cc(C(=O)NCCN4CCOCC4)nc3s2)cc1	0	-	-	0
O=C(c1ccc2nc(-c3ccccn3)oc2c1)N1CCCCC1	28.2µM	-	-	20µM
Cc1ccc(C(=O)N2CCN(C(=O)c3nnn4c3COC(c3ccc(Cl)cc3)C4)CC2)cc1F (configuration not stated)	0	0	0	0
COCCN(C)C(=O)c1cn2cc(-c3cccc(Cl)c3)n(CC3CC3)c(=O)c2n1	0	0	0	?
Cc1cc2cc(-c3c(C)noc3C)nc(N(C)C)c2o1	100µM	0	0	?
CC(=O)N1Cc2ccccc2CC2(CCN(Cc3ccncc3)C2)C1 (configuration not stated)	0	-	-	0
COc1ncccc1-c1cnc2[nH]cc(CC(=O)NC3CC3)c2c1	?	0	0	25.1µM
Cc1nnnn1CC(=O)Nc1nn(Cc2ccccc2)c2cccc(OC(C)C)c12	0	0	0	0
Cc1ncccc1-c1nc2cc(C(=O)NCc3cccs3)ccc2o1	0	-	-	0
COC1C(=O)N(c2cccc(F)c2)C12CCN(C(=O)CC1CCN(C(C)=O)CC1)CC2 (configuration not stated)	0	0	0	0
CC(=O)Nc1ccc(-c2ccc(=O)n3c2[C@@H]2C[C@@H](CN(C(=O)COc4ccccc4)C2)C3)cc1	40µM	0	0	0
COc1ccc(-c2cc(-c3c(C)noc3C)c3cncn3c2)cn1	?	0	0	50µM
COc1ccc2nc(C[C@@H]3C[C@@H](C(C)C)[C@H](CNC(=O)CCCC(=O)O)C=C3C)[nH]c2c1	0	0	0	0
O=C([C@@H]1C[C@@H](O)[C@H](O)[C@@H]2NC(=S)N(c3ccc(Cl)cc3)[C@@H]21)N1CCCCC1	0	0	50µM	0
Cc1ccc(NC(=O)c2cc3n(n2)CC(c2ccc(Cl)cc2)OC3)cc1 (configuration not stated)	?	?	0	?
Cc1cc2cc(-c3c(C)noc3C)nc(N3CCN(c4ccccn4)CC3)c2o1	13µM	0	0	28µM
CNC(=O)c1cc(C)nc2onc(C3CCN(C(=O)c4c(C)noc4C)C3)c12 (configuration not stated)	0	-	-	0
CSCC(=O)N1CCCC(CCc2cccc(F)c2)C1 (configuration not stated)	20µM	0	?	?
CN(C)c1ccc(CN2CC[C@H](c3nc4c(C(N)=O)cccc4[nH]3)C2)cc1	70.8µM	?	0	100µM
SMILES	HEK293 tox	NPR1 antag	FLuc inh	3T3 cytotox
Cc1ccc(-c2cccc(CN3CCCC(N[S+](C)(=O)[O-])C3)c2)cc1Cl (configuration not stated)	22µM	-	-	28µM
O=[S+]1([O-])NC2(CCN(Cc3cccc(C(F)(F)F)c3)C2)COc2ncccc21 (configuration not stated)	0	-	-	0
CC(C)NC(=O)NC[C@H]1O[C@H](Cc2cc(-c3ccc(F)cc3)on2)CC[C@@H]1O	?	0	0	0
COc1ccccc1C(=O)N1CCC2(CC1)COc1ccccc1CN2	63.1µM	0	0	?
Cc1c(CC(=O)NC2CC2)c2c(n1Cc1ccc(F)cc1)CCCC2=O	?	0	0	0
O=C(NCCc1ccc(Cl)cc1)c1nc2sccn2c1Br	0	0	18µM	0
O=C(NCc1cccc(Cl)c1)c1ccc2nnc(C3CCOCC3)n2c1	0	-	-	0
COc1ccccc1-c1ccc2c(C(=O)N3CCN(c4ncccn4)CC3)nn(C)c2n1	?	-	-	0
Cn1c(C(=O)NCC2CC2)nc2nc(-c3ccccc3)c(Cl)cc21	0	-	0	?
COc1cccc(C(=O)NC2CCN(c3ccc4nnc(C)n4n3)CC2)c1	0	-	-	0
COc1ccccc1-c1ccc(CN2CC3CCC(C2)N3c2ccc(C(F)(F)F)cc2)cc1	0	-	-	0
O=C(c1ccc2c(c1)OCO2)N1CCC2(CC1)CC(c1cccc(C(F)(F)F)c1)=NO2	?	0	0	?
CCCc1ncncc1C(=O)N1CCCC(CCc2ccc(F)cc2)C1 (configuration not stated)	?	0	0	?
COc1ccc(CN2Cc3[nH]cnc3C[C@H]2C(=O)NC2CCCCC2)c2ccccc12	?	0	0	63.1µM
COc1ccc(NC(=O)N2CCC3(CC2)CN(c2ccccc2)C3=O)cc1OC	40µM	-	-	0
O=[S+]([O-])(NC1CCN(Cc2ccc(-c3ccsc3)cc2)C1)c1cccc(C(F)(F)F)c1 (configuration not stated)	28.2µM	-	-	15.8µM
CC(C)c1nc(-c2ccc(OC3CCN(C(=O)C4(c5ccccc5)CC4)C3)cc2)no1 (configuration not stated)	45µM	?	0	?
Cc1ccc(-c2noc([C@@H]3CCCN3C(=O)c3ccc(C(C)C)cc3)n2)cc1	?	0	?	?
COc1ccc(Nc2ccnc(N3CCN(C(=O)c4ccc(Cl)cc4)CC3)n2)cc1	17.8µM	-	-	0
Cc1ccc2nc(CO[C@H]3CN(Cc4ccccc4)C[C@H]3F)[nH]c2c1	?	0	0	?
Cn1cc(CN2CCN(C(=O)c3c[nH]c4ccccc34)CC2)ccc1=O	0	0	32µM	0
O=C(C1CCOCC1)N1CCc2c(n(Cc3ccccc3)n(-c3ccccc3)c2=O)C1	0	0	0	100µM
Cn1nc(C(=O)NCc2nnc3ccc(-c4ccccc4)nn23)c2ccccc21	0	0	0	0
Cc1cc(=O)n(CC(=O)Nc2ccc(N(C)C)cc2)c(-c2ccc(Cl)cc2)n1	0	0	0	0
COc1cccc(-c2ccc(CN3CCCC(NC(=O)C(C)(C)C)C3)cc2)c1 (configuration not stated)	50.1µM	-	-	?
Cc1cc(CN(C)Cc2cn(-c3cccc(F)c3)nc2-c2ccc(C)o2)n[nH]1	45µM	0	?	?
O=C(NCc1ccc(C(F)(F)F)cc1)C1CCCN(c2cn[nH]c(=O)c2)C1 (configuration not stated)	0	0	0	0

Screening data as filed in PubChem BioAssay.
